{
  "source": "PubChem BioAssay (NCI)",
  "note": "Where “and” joins values, the source holds several entries; their conditions need not be identical. Equal values may be shown once. Compounds without any hit were thinned out: in the full panel of roughly 83,000, 20% have a hit.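 Testing used 96-well plates and a 48-hour single-concentration exposure. Example: -40 means 40% of the starting cells died.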 Some compounds were tested as several samples or in several runs, with calls that do not always agree. Calls of active or inactive are those of the source. How the source made its calls: active means growth percent below 10; inactive means the rest.",
  "data": [
    {"test_system": "HL-60(TB) leukemia", "test": "NCI-60 one-dose screen, 48 h (100 = growth as untreated, 0 = no growth, -100 = all killed)", "conditions": "10 µM unless noted", "values": [
      {"smiles": "NS(=O)(=O)c1ccc(CCN2C(=O)/C(=C\\c3ccccc3)C=C2c2ccc(Cl)cc2)cc1", "growth": "104% (inactive)"},
      {"smiles": "COc1cc([C@@H]2c3cc4c(cc3[C@H](O)[C@H]3COC[C@@H]23)OCO4)cc(OC)c1OC", "growth": "57.8% (inactive)"},
      {"smiles": "Cc1ccc2cccc(Oc3ccc(Nc4ncnc5onc(-c6ccccc6)c45)cc3)c2n1", "growth": "94.9% (inactive)"},
      {"smiles": "O=C(CNc1c(Cl)cccc1Cl)Nc1ccc(-c2nc3ccccc3s2)cc1", "growth": "70.7% (inactive)"},
      {"smiles": "Cc1sc2c(c1C)c(=O)nc1c(-c3nc4ccccc4s3)n[nH]n12", "growth": "98.3% (inactive)"},
      {"smiles": "COc1ccc(Nc2nc(N/N=C/c3ccc(O)cc3)nc(Nc3ccc([N+](=O)[O-])cc3)n2)cc1", "growth": "116% (inactive)"},
      {"smiles": "COc1ccc(C2C(C#N)=C(N)Oc3c2ccc2ccccc32)cc1", "note": "(stereo not given)", "growth": "22.9% (inactive)"},
      {"smiles": "Br/C(=N\\Nc1nn[nH]n1)c1ccccc1", "growth": "103% (inactive)"},
      {"smiles": "CN(C)CCNC(=O)n1cc(-c2ccncc2)c(-c2cc(O)cc(Cl)c2)n1", "growth": "87.1% (inactive)"},
      {"smiles": "CCOC(=O)c1cc(/C(=N\\O)c2cc(OC)c(OC)c(OC)c2)n2c(C)cccc12", "growth": "3.22% (active)"},
      {"smiles": "CN[C@@]12CC3(C=CC(=O)C=C3)O[C@]1(Cc1ccc(OC)cc1)N(C)C(=O)N2", "growth": "0.452% (active)"},
      {"smiles": "CC(=O)Nc1ncc(S(=O)(=O)c2ccc([N+](=O)[O-])cc2)s1", "growth": "113% (inactive)"},
      {"smiles": "O=[N+]([O-])c1ccc(Oc2cccnc2)c([N+](=O)[O-])c1", "growth": "-10.1% (active)"},
      {"smiles": "COc1ccc(NS(=O)(=O)N2CCCCC2)cc1", "growth": "115% (inactive)"},
      {"smiles": "COC[C@@H](C)n1c(C2CCOCC2)nc2c1C1C=C(OC)C(c3c(C)noc3C)=CC1N=C2", "note": "(stereo not given in full)", "growth": "11.8% (inactive)"},
      {"smiles": "CCOc1c(C#N)c2c(N)ncnc2n1C1OC(CO)C(O)C1O", "note": "(stereo not given)", "growth": "2.98% (active)"},
      {"smiles": "N/C(=N\\c1nc2ccccc2s1)NC(=O)Nc1ccccc1Cl", "growth": "-27.3% (active)"},
      {"smiles": "O=[N+]([O-])c1cccc(/C=C/c2ccc3ccccc3n2)c1", "growth": "90.8% (inactive)"},
      {"smiles": "Nc1c(C(=O)Nc2ccc(Cl)cc2)cc(-c2nc3ccccc3s2)c(=O)n1NS(=O)(=O)c1ccc(Cl)cc1", "growth": "100% (inactive)"},
      {"smiles": "CC(CN=Cc1ccccc1O)N=Cc1ccccc1O", "note": "(stereo not given)", "growth": "110% (inactive) and 83% (inactive)"},
      {"smiles": "N#CC1=C(/N=C/c2ccccc2)Oc2c(ccc3ccccc23)C1c1ccccc1", "note": "(stereo not given)", "growth": "0.269% (active)"},
      {"smiles": "CCN1C(=O)N(c2ccccc2)C2NN=c3s/c(=C4\\C(=O)N(C(C)C)c5ccccc54)c(=O)n3C21", "note": "(stereo not given)", "growth": "-16.1% (active)"},
      {"smiles": "CCn1c(=S)sc2c(Nc3ccc(F)cc3)nc(-c3cccnc3)nc21", "growth": "81.7% (inactive)"},
      {"smiles": "COc1ccc(C(=S)c2cc(OC)c(OC)c(OC)c2)cc1OC(=O)CCl", "growth": "-33% (active)"},
      {"smiles": "CSc1nc2sc3c(c2c(=O)n1-c1ccc([N+](=O)[O-])cc1)CCCCC3", "growth": "97.7% (inactive)"},
      {"smiles": "CC(=O)c1cccc(NS(=O)(=O)c2ccc(C)cc2)c1", "growth": "70.9% (inactive)"},
      {"smiles": "COC1(OC)C2(Cl)C=C(c3ccccc3)C1(Cl)C(Cl)=C2Cl", "note": "(stereo not given)", "growth": "83.7% (inactive)"},
      {"smiles": "OCCN1CCN(CCO)CC1", "growth": "108% (inactive) and 102% (inactive) and 96.2% (inactive)"},
      {"smiles": "COc1ccc(Sc2ccc3[nH]c(=O)nc(N)c3c2)cc1", "growth": "94.9% (inactive)"},
      {"smiles": "CCCCCCCC[Si](OCC)(OCC)OCC", "growth": "94.3% (inactive)"},
      {"smiles": "CC(=O)c1ccc2c(c1)c1ccccc1n2C", "growth": "84.1% (inactive)"},
      {"smiles": "CC(C)(C)CC(C)(C)c1ccc(OCCOCC[N+](C)(C)CC(=O)[O-])cc1", "growth": "96.1% (inactive)"},
      {"smiles": "O=S(=O)(O)c1ccc(Cl)c(Cl)c1", "growth": "106% (inactive)"},
      {"smiles": "CCCCCCCCOC(=O)c1ccc(O)c(OC)c1", "growth": "30.9% (inactive)"},
      {"smiles": "N#Cc1ccc(OC(=O)Nc2cc(Cl)cc(Cl)c2)cc1", "growth": "-0.568% [100 µM] (active)"},
      {"smiles": "O=C1CC(N2C(=O)/C(=C/C(Cl)=C\\c3ccc([N+](=O)[O-])cc3)SC2=S)C(=O)N1c1ccc(Cl)cc1", "note": "(stereo not given)", "growth": "21.3% (inactive)"},
      {"smiles": "Cn1cnc([N+](=O)[O-])c1Sc1ncn[nH]1", "growth": "105% (inactive)"},
      {"smiles": "C=C(C)[C@@H]1CC[C@]2(C(=O)N=C=S)CC[C@]3(C)[C@H](CC[C@@H]4[C@@]5(C)CCC(=O)C(C)(C)[C@@H]5CC[C@]43C)[C@@H]12", "growth": "-2.27% (active)"},
      {"smiles": "CC1=C(/C=C/C(C)=C/C=C/C(C)=C/C=N/NC(=S)NC(=S)N/N=C/C=C(C)/C=C/C=C(C)/C=C/C2=C(C)CCCC2(C)C)C(C)(C)CCC1", "growth": "11.7% (inactive) and -28.1% (active)"},
      {"smiles": "CCCCCCCOc1cccc(/C=C2\\N=C3SCCCN3C2=O)c1", "growth": "65% (inactive)"}
    ]}
  ]
}
